# High-throughput results: PubChem BioAssay, National Center for Advancing Translational Sciences (NCATS)
# POLB inh: blocks human DNA polymerase beta activity. P06746. Pol beta primer extension/strand displacement, fluorescence kinetic. Potency, µM (top dose mostly 114 µM), without a hit: top-dose activity change, negative = inhibition, most hits filed as inhibitors. hit rate 1.3% among 340,000; note: potency is the fitted concentration of half-maximal effect; % is set by controls: 0 for no effect and ±100 for the full control effect
#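 10 nM enzyme + cpd, 15 min RT; start with substrate 50 nM final; read 0 min and after 10 min RT. Corrected, normalized data; 4-parameter Hill curve fit.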
# Pol eta inh-1: blocks human DNA polymerase eta activity; Q9Y253; recombinant Pol eta, fluorescent DNA replication assay; Potency, µM (highest dose often 114 µM), for the others: at the highest dose activity change, negative = inhibition, actives largely listed as inhibitors; hit rate 1.2% among 390,000; AID 588591; note: potency is the fitted concentration of half-maximal effect; % is set by controls: 0 for no effect and ±100 for the full control effect
#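 Pol eta at 10 nM preincubated with compounds 15 min at room temperature; reaction started with fluorescent substrate (50 nM final) and read kinetically at 0 and 10 min.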
# APEX1 inh: blocks human APE1 abasic DNA cleavage | recombinant APE1, TAMRA/BHQ-2 abasic DNA cleavage fluorescence | Potency, µM (titrated, usually from 65.8 µM), for inactives: at the highest dose activity change, negative = inhibition, usual class: inhibitors | hit rate 0.35% among 350,000 | AID 2517;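 note: potency is the fitted concentration of half-maximal effect; plate controls were vehicle for no effect and reference inhibitor for full effect; nearly all actives have a fitted effect of over 55% in size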
# Target sequence (P27695 whole entry, looked up): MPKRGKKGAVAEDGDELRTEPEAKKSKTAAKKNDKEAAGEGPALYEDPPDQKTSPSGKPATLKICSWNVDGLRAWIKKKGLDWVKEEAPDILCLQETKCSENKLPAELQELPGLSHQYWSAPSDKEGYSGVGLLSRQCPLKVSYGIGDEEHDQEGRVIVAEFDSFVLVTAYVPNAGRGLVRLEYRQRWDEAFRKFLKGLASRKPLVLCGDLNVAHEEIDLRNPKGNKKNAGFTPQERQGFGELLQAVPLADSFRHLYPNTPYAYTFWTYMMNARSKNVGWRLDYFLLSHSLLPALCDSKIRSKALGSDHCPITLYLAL
#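 APE1 at 0.75 nM final was preincubated with compound 15 min at room temperature, then 50 nM double-stranded THF abasic-site substrate (5'-TAMRA/3'-BHQ-2) was added. Fluorescence (ex 525/em 598 nm) was read kinetically; third-minus-first read gave activity.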
# Pol kappa inh-1: DNA polymerase kappa (human) inhibition | Q9UBT6 | purified Pol kappa, fluorescent DNA synthesis assay, 10 min | Potency, µM (doses to about 107 µM), for inactives: top-dose activity, negative = inhibition, most hits filed as inhibitors | hit rate 0.53% among 400,000; note: potency is the fitted concentration of half-maximal effect; % is set by controls: 0 for no effect and ±100 for the full control effect
#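 10 nM Pol kappa was preincubated with compounds for 15 min at room temperature. Reaction started with 50 nM (final) substrate. Fluorescence read kinetically at 0 and 10 min.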
# POLI inh: DNA polymerase iota (human) inhibition. hit rate 1% among 390,000. Potency, µM (top dose mostly 115 µM), for inactives: top-dose activity, negative = inhibition, usual class: inhibitors. AID 588590. Pol iota fluorescent replication assay, 10 min. Q9UNA4; note: potency is the fitted concentration of half-maximal effect
#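 Pol iota at 10 nM preincubated 15 min with compounds at room temperature; reaction started with fluorescent substrate, 50 nM final. Fluorescence read kinetically at 0 and 10 min; buffer-only wells as negative control.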
# GLS inhibitor: blocks human kidney-isoform glutaminase activity; GLS enzymatic activity, qHTS titration; O94925; hit rate 0.21% among 410,000; AID 624170; Potency, µM (top dose mostly 45.5 µM), for inactives: at the top dose activity change, negative = inhibition, most hits filed as inhibitors; note: potency is the fitted concentration of half-maximal effect; % is set by controls: 0 for no effect and ±100 for the full control effect
#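 Assay buffer: 45 mM KH2PO4 pH 8.2, 0.02% Tween-20. hKGA acts on L-glutamine (1 mM solution added); product glutamate is reported by an oxidase/peroxidase Amplex Red coupling, with fluorescence taken at baseline and 30 min.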
# GALK inh confirm: galactokinase (human) inhibition, confirmation; AID 2015; purified GALK, Kinase-Glo ATP depletion luminescence; Potency, µM (top dose mostly 115 µM), inactives show top-dose activity, negative = inhibition, hits mostly inhibitors; hit rate 70% among 150; shares compounds with Pol eta inh-1
# Target sequence (P51570 whole entry, looked up): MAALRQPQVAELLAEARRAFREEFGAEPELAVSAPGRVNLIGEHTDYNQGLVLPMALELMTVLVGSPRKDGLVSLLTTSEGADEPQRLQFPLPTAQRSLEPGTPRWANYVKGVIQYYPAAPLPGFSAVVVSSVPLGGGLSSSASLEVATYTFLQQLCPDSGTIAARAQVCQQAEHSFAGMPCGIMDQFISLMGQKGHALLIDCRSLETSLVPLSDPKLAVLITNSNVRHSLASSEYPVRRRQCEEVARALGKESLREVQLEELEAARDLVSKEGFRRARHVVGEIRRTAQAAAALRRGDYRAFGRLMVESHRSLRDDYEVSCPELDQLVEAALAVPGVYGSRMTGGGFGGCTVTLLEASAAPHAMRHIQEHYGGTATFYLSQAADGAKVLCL
# GALK redox cs: counter-screen for GALK inhibitors: redox cycling H2O2 generation; shares compounds with Pol eta inh-1; Phenol red-HRP H2O2 redox cycling, absorbance 600 nm; Potency, µM (doses to about 115 µM), without a hit: top-dose activity change, negative = H2O2 signal, actives largely listed as inhibitors; hit rate 40% among 150
# HEK293 viability: reduces HEK-293 cell viability in GALK counter-screen | shares compounds with Pol eta inh-1 | HEK-293 viability, ATP luminescence (CellTiter-Glo), 24/48 h | Potency, µM (titrated, usually from 46.1 µM), for inactives: top-dose activity change, negative = cytotoxicity, most hits filed as inhibitors | hit rate 10% among 170; note: potency is the fitted concentration of half-maximal effect; % is set by controls: 0 for no effect and ±100 for the full control effect
# Pol kappa inh-2: Pol kappa (human) inhibition, cherry-pick confirmation; shares compounds with Pol eta inh-1; purified Pol-kappa, fluorescent strand-displacement substrate; Potency, µM, most hits filed as inhibitors; hit rate 76% among 920; AID 720501; note: potency is the fitted concentration of half-maximal effect
# Pol eta inh-2: Pol eta (human) inhibition, cherry-pick confirmation. Potency, µM, usual class: inhibitors. hit rate 64% among 2,600. shares compounds with Pol eta inh-1. Pol eta primer extension, TAMRA/BHQ fluorescence, 10 min; note: potency is the fitted concentration of half-maximal effect
# An asterisk follows results filed as active; ? = inconclusive; nt = not tested or not shown; ! = repeats disagree; [ ] = dose if it differs, or a comment. Hits are enriched below; roughly 2.4% of the tested compounds scored in any of these assays. Calls come from the whole dose curve; as a rule, active = well fitted curve in the direction sought with a large enough effect; inconclusive = small, poorly fitted or top-dose-only effect, or another doubt; inactive = no such curve, though single readings can be large; an effect the other way counts as inactive or inconclusive.
SMILES,POLB inh,Pol eta inh-1,APEX1 inh,Pol kappa inh-1,POLI inh,GLS inhibitor,Pol eta inh-2,others
N/C(=N\OC(=O)c1cccc([N+](=O)[O-])c1)c1ccccn1,-9%,-11%,-1%,4%,12%,-5%,nt,
Cc1ccccc1OCC(=O)OCC(=O)Nc1ncc(Cl)c(C)c1Cl,nt,28µM*,0%,?,?,?,?,Pol kappa inh-2=?
O=C(CSc1nnc(COc2ccccc2F)n1-c1ccccc1)NCc1ccco1,-4%,-11%,2%,-5%,15%,6%,nt,
O=C(Nc1cc([N+](=O)[O-])ccc1O)c1ccc2c(c1)C(=O)N(Cc1ccco1)C2=O,26%,32µM*,-2%,50µM*,40µM*,-2%,?,
O=C(OCc1ccco1)c1ccc(S(=O)(=O)N2CCCCC2)cc1,?,10µM*,?,79µM*,?,3%,?,
COc1cc(OC)c2c(-c3ccccc3)cc(=O)oc2c1C(CC(=O)N1CCOCC1)c1ccc2c(c1)OCO2 (stereo unspecified),-1%,-6%,?,-21%,?,-5%,nt,
Cc1oc(/N=C/c2ccccc2)c(C#N)c1C,1%,12%,30%,-4%,131%,7%,nt,
N#Cc1ccsc1NC(=O)COC(=O)CCS(=O)(=O)c1ccccc1,nt,32µM*,-32%,?,?,4%,?,
COC(=O)c1oc2ccccc2c1NC(=O)/C=C/C(=O)O,-30%,-6%,-12%,2%,30%,-1%,nt,GALK inh confirm=0%;GALK redox cs=8%;HEK293 viability=14%
Cc1nc(Nc2ccc(C(=O)O)cc2)nc(Nc2ccc(C(=O)O)cc2)c1[N+](=O)[O-],-1%,35µM*,?,?,45µM*,5%,38*,
CC(=O)OCC1=C(C(=O)O)N2C(=O)C(NC(=O)Cn3nc(C(F)F)c(Cl)c3C)C2SC1 (stereo unspecified),28µM*,20µM*,-8%,50µM*,?,66%,60*,
CCOCCCNc1nc2c(C)cccn2c(=O)c1/C=C1\SC(=S)N(C(C)CC)C1=O (stereo unspecified),17%,79µM*,-9%,-9%,16%,6%,nt,Pol kappa inh-2=27*
COc1cc(/C=C2\C(C)=C(C#N)c3nc(N)c(C#N)c(C)c32)ccc1OCC(=O)O,2%,22µM*,?,-35%,-25%,?,38*,
NC(=O)C1Cc2ccccc2CN1S(=O)(=O)c1cccs1 (stereo unspecified),4%,-16%,1%,6%,35%,-5%,nt,
Cc1ccnc(NS(=O)(=O)c2ccc(NC(=O)c3ccc(N4C(=O)CCC4=O)cc3)cc2)n1,?,8.9µM*,0%,?,?,-5%,67*,
CC(=O)Oc1ccc(C(=O)Nc2cccc(C(=O)c3cccc(NC(=O)c4ccc(OC(C)=O)cc4)c3)c2)cc1,13µM*,3.2µM*,15%,?,7.9µM*,?,54*,
O=C(O)c1ccc2c(c1)C(=O)N([C@@H](C(=O)O)C(c1ccccc1)c1ccccc1)C2=O,nt,nt,-5%,nt,nt,nt,nt,
CC1CC(C)CN(c2cc(=O)n(Cc3ccc(F)cc3)c(=O)[nH]2)C1 (stereo unspecified),-1%,-6%,12%,-7%,7%,0%,nt,
O=C(Nc1nc2c(F)cccc2s1)c1ccco1,1%,-10%,-1%,16%,4%,0%,nt,
COc1ccc(S(=O)(=O)Nc2ccc3c(c2)N(C(C)=O)CCC3)cc1,nt,-8%,26%,-1%,17%,-1%,nt,
CCOC(=O)C(=O)Nc1nc(-c2ccc3c(c2)CCN3C(=O)C2CC2)c(C)s1,-6%,14µM*,58%,-3%,-11%,1%,?,
O=C(CSc1nc2ccccc2c(=O)[nH]1)Nc1ccc([N+](=O)[O-])cc1,nt,-11%,12%,-5%,62%,-3%,nt,
Cc1occc1C(=O)Nc1cccc(/C=C/C(=O)O)c1,nt,18µM*,nt,?,?,-22%,27*,
COc1cc2c3cc1Oc1c(OC)c(OC)cc4c1[C@@H](Cc1ccc(O)c(c1)Oc1ccc(cc1)C[C@@H]3N(C)CC2)N(C)CC4,nt,nt,-5%,-14%[19.4 µM],nt,nt,nt,
Cc1ccc2nc(-c3cccc(N)c3)[nH]c2c1,3%,-8%,6%,-5%,-2%,-2%,nt,
SMILES,POLB inh,Pol eta inh-1,APEX1 inh,Pol kappa inh-1,POLI inh,GLS inhibitor,Pol eta inh-2,others
COc1ccc(C(=O)CSc2ccc(-c3ccccc3)nn2)cc1,7%,-8%,12%,-14%,9%,7%,nt,
Nc1[nH]n2c(=O)c3c(nc2c1N=Nc1ccccc1)CCCC3,1%,?,-1%,-13%,1%,24%,nt,
COc1cc(/C=C2/SC(=Nc3ccc(O)cc3)NC2=O)cc(OC)c1O,-22%,3%,?,-28%,?,?,nt,
CCC(CNc1cc(OC)cc2cccnc12)NC1CCCCC1 (stereo unspecified),?,-8%,-2%,-26%,?,13%,nt,GALK inh confirm=9.4µM*;GALK redox cs=3.8µM*;HEK293 viability=-19%
COC(=O)c1ccccc1NC(=O)CSc1nc(N)cc(=O)[nH]1,18µM*,18µM*,?,50µM*,?,0%,67*,
C/C(=N\Nc1ccc(Cl)c(C(=O)O)c1)c1cccc2ccccc12,28µM*,7.9µM*,-1%,?,16µM*,11µM*,27*,
O=C(O)CC(CP(=O)(c1ccccc1)c1ccccc1)C(=O)O (stereo unspecified),11%,11%,-7%,-4%,-3%,0%,nt,
CC1=NOC(=O)/C1=C\c1ccc(-c2ccc(Br)cc2C(=O)O)o1,13µM*,40µM*,3%,79µM*,?,-9%,nt,Pol kappa inh-2=34*
Cc1ccc(-c2nn(-c3ccccc3)cc2/C=C2\SC(=S)N(CC(=O)O)C2=O)cc1,5%,?,?,-1%,?,56%,nt,GALK inh confirm=42µM*;GALK redox cs=6%;HEK293 viability=-1%
